# Reference: PubChem BioAssay (NCATS)
# Inconclusive results are not listed. Where a call stands in place of a potency, no number is given. Calls of active or inactive are those of the source. Calls follow the shape of the dose curve; as a rule, active = well fitted curve in the direction sought with a large enough effect; inconclusive = small, poorly fitted or top-dose-only effect, or another doubt; inactive = no such curve, though single readings can be large; an effect the other way counts as inactive or inconclusive.
# Experiments:
# [1] = biological target: Aldehyde dehydrogenase, mitochondrial (Homo sapiens) (UniProt P05091); experiment: qHTS for Inhibitors of the Aldehyde Dehydrogenase Family (ALDH2) Primary screen (AID 2061308); also: nearly all actives have a fitted effect of over 55% in size
# [2] = biological target: Retinaldehyde dehydrogenase 3 (Homo sapiens) (UniProt P47895); experiment: qHTS for Inhibitors of the Aldehyde Dehydrogenase Family (ALDH1A3) Primary screen (AID 2061315)
Structure (SMILES),Potency [1],Potency [2]
N#Cc1cc(-c2nc(Nc3ccc(F)c(F)c3)c3ccccc3n2)ccn1,inactive,inactive
O=C(Nc1nnc(-c2ccncc2)s1)Nc1ccc(Cl)cc1Cl,inactive,inactive
O=C(Nc1ncc(Cc2cccc(C(F)(F)F)c2)s1)c1ccc(-c2cccc([N+](=O)[O-])c2)o1,inactive,inactive
CCN1CCCC1Cn1c(-c2ccccc2)nc2c(NC3CCCCC3)nc(C)nc21 (stereo not drawn),inactive,inactive
CCCn1c(C)nc2c(NCCCCN3CCCC3)nc(C)nc21,inactive,inactive
Cc1c(P(=S)(c2ccccc2)c2ccccc2)c2ccccc2n1Cc1ccccc1,inactive,inactive
O=S(=O)(NCCNS(=O)(=O)c1c(F)cccc1F)c1ccc2c(c1)OCCO2,inactive,inactive
O=C(N[C@H]1CCCc2c1cnn2-c1ccc(F)cc1F)c1ccccn1,inactive,inactive
Cc1cc2c(s1)c1cnn(Cc3c(F)ccc(C)c3Cl)c(=O)c1n2C,inactive,inactive
CC(=O)Nc1ccc(S(=O)(=O)N2CCCN(S(=O)(=O)c3ccc4c(c3)OCCO4)CC2)cc1,inactive,inactive
O=S(=O)(c1ccc2c(c1)OCCO2)C1CCN(S(=O)(=O)c2c(F)cccc2F)CC1,inactive,inactive
COc1ccc2[nH]c(=O)c3c(c2c1)OC(C)(C)C=C3,inactive,inactive
N#Cc1nc(NCCCCO)nc(Nc2ccccc2)n1,inactive,inactive
O=C(Cn1nc(-c2ccc3c(c2)OCO3)ccc1=O)NCCc1ccccc1,inactive,inactive
CC(C)N1CCc2c(sc(NC(=O)C3CCCC3)c2-c2nc3ccccc3s2)C1,inactive,inactive
O=C(Nc1ccc(Cl)c(C(F)(F)F)c1)Nc1cccc(-c2ccncc2)n1,inactive,inactive
Cc1cc(-c2ccccc2)nc2c(C(=O)Nc3ccc4c(c3)CCC4)cnn12,inactive,inactive
Cc1nnc(-c2cnn(C)c2N)n1CCCc1ccccn1,inactive,inactive
Cc1ccc(C(C)c2ccc(=O)n(CC(=O)NCCc3ccccc3)n2)cc1 (stereo not drawn),inactive,inactive
Fc1cccc(-c2ccc(Nc3nc(-c4ccncc4)nc4ccccc34)cc2F)c1,inactive,inactive

Structure (SMILES),Potency [1],Potency [2]
COc1ccccc1S(=O)(=O)Nc1cnccc1C(=O)Nc1nc(-c2ccccc2)cs1,inactive,inactive
Cc1ccc(OCCn2c(CCNC(=O)C3CCN(C(=O)OC(C)(C)C)CC3)nc3ccccc32)cc1,inactive,inactive
COc1ccc(C(=O)Nc2ccc(-c3nc4ccccc4[nH]3)cc2)cc1C(F)(F)F,inactive,inactive
Cc1cc(C)nc(NC(=S)N2CCN(c3cccc4nccn34)CC2)c1,inactive,inactive
O=C(CN1C(=O)N/C(=C\c2cccn2-c2cccc(C(=O)O)c2)C1=O)Nc1ccccc1F,inactive,inactive
Cc1ccc(S(=O)(=O)Nc2ccc(F)cc2C(=O)Nc2nc(-c3ccccc3)cs2)cc1,inactive,inactive
S=C(Nc1ccc(Cl)c(Cl)c1)Nc1nnc(-c2ccncc2)o1,inactive,inactive
CC(=O)Nc1sc2c(c1-c1nc3ccccc3s1)CCN(C)C2,inactive,inactive
O=[S+]([O-])(c1cc2ccccc2o1)N1CCN([S+](=O)([O-])c2c(F)cccc2F)CC1,inactive,inactive
Cc1ccc(S(=O)(=O)Nc2cc([N+](=O)[O-])ccc2C(=O)Nc2nc(-c3ccccc3)cs2)cc1,inactive,inactive
COc1ccc(OCc2nnc3n2N=C(c2ccccc2)CS3)cc1,inactive,inactive
Cn1cc(P(=O)(c2ccccc2)c2ccccc2)c2ccccc21,inactive,inactive
COc1ccc(S(=O)(=O)NC2CCN(C#N)CC2)cc1,inactive,inactive
C[C@@H]1C[C@@H](O)[C@@]23CO[C@@H](O)[C@@H]2CCC[C@@H]3[C@@]12C[C@@H](c1ccoc1)OC2=O,inactive,inactive
Cc1ccc(S(=O)(=O)Nc2cnccc2C(=O)Nc2ccc(C#N)cc2)cc1,inactive,inactive
C=C(C)C(=O)OC1C(OC(C)=O)/C(C=O)=C\CC/C(CO)=C/C2OC(=O)C(=C)C21 (stereo not drawn),inactive,inactive
COc1ccc(S(=O)(=O)Nc2ccc(C)c(C)c2)cc1,inactive,inactive
COC(=O)c1ccc2c(c1)/C(=C/c1cc(Br)c(O)c(Br)c1)C(=O)N2,inactive,inactive
N#Cc1ccc(C(=O)NCC(=O)OC(C(=O)Nc2cc(C(F)(F)F)ccc2Cl)c2ccccc2)cc1 (stereo not drawn),inactive,inactive
